In PubChem BioAssay (NCATS):
Several values for one entry are separate records, joined by “and”; a condition that tells them apart may be missing. Equal values may be shown once. Inconclusive results are not listed. Activity calls are given as the source filed them. Unless noted, the call rests on the fitted dose curve; in most records, active means well fitted curve in the direction sought with a large enough effect; inconclusive means small, poorly fitted or top-dose-only effect, or another doubt; inactive means no such curve, though single readings can be large; an effect the other way counts as inactive or inconclusive.

Assays:
[1] = AP1 Signaling Pathway (AID 357; active means well fitted curve in either direction with a large enough effect, not every such curve was filed as active;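 further: ME-180 reporter cells stimulated with EGF at its EC50 level; on the % scale 0 is the no-effect control and ±100 the full control effect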); conditions: ME-180 (cervical carcinoma) AP-1-bla reporter, EGF-induced, beta-lactamase ratio, 5 h; at 7.69 µM (top of the series) unless noted
Outline: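 In this screen, ME-180 cells in Opti-MEM with 0.5% dialyzed FBS received EC50 EGF and compound titrations for 5 h. AP-1 reporter beta-lactamase was detected via CCF4 ratio, giving AC50 for positive and negative modulators.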

[2] = target: Cytochrome P450 1A2 (Homo sapiens) (UniProt P05177); assay: p450-cyp1a2 (AID 410; calls by dose curve;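 further: -100% = full effect of reference inhibitor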)
Sequence of Cytochrome P450 1A2 (Homo sapiens) (P05177 whole entry, looked up): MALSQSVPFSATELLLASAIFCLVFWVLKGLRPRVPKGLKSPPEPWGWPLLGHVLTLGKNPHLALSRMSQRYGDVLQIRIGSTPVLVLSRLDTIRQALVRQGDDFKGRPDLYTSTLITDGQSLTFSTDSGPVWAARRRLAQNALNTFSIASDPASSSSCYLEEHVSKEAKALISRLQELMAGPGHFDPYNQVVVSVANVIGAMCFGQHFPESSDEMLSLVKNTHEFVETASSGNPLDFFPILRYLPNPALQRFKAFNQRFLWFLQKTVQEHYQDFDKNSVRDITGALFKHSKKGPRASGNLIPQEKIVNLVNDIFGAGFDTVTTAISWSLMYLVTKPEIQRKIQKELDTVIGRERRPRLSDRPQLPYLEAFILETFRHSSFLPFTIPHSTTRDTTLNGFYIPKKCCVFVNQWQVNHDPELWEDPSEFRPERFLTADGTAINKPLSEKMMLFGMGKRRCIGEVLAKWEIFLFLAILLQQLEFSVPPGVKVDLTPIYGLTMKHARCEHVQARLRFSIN
Outline: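 Read-out is luminescence from luciferin produced by CYP1A2 demethylation of Luciferin-ME (100uM, at Km). Detection reagent stopped the 60 min NADPH-dependent reaction; signals were normalized to 57 uM furafylline.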

[3] = NFAT Signaling Pathway (AID 444; active means well fitted curve in either direction with a large enough effect, not every such curve was filed as active;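 further: carbachol stimulus at about its EC50 of 1 µM final; on the % scale 0 is the no-effect control and ±100 the full control effect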); conditions: Jurkat NFAT-bla M1, carbachol, beta-lactamase ratio, 5 h; at 7.69 µM (top of the series) unless noted
Outline: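 Read-out: CCF4 FRET ratio (460 nm/530 nm) after 1 h RT dye loading, used for %activity and AC50 from titration series. Cells: Jurkat NFAT-β-lactamase/M1 line, treated with compound plus 1 uM carbachol for 5 h, 37 °C.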

[4] = target: Glucocorticoid receptor (Homo sapiens) (UniProt P04150); assay: GR-EFC Redistribution (AID 451; calls by dose curve; further: potency means the concentration at half of the fitted maximal effect); conditions: CHO-K1 GR-EFC translocation, beta-gal luminescence, 2 h
Sequence of Glucocorticoid receptor (Homo sapiens) (P04150 whole entry, looked up, the tested form may be a part): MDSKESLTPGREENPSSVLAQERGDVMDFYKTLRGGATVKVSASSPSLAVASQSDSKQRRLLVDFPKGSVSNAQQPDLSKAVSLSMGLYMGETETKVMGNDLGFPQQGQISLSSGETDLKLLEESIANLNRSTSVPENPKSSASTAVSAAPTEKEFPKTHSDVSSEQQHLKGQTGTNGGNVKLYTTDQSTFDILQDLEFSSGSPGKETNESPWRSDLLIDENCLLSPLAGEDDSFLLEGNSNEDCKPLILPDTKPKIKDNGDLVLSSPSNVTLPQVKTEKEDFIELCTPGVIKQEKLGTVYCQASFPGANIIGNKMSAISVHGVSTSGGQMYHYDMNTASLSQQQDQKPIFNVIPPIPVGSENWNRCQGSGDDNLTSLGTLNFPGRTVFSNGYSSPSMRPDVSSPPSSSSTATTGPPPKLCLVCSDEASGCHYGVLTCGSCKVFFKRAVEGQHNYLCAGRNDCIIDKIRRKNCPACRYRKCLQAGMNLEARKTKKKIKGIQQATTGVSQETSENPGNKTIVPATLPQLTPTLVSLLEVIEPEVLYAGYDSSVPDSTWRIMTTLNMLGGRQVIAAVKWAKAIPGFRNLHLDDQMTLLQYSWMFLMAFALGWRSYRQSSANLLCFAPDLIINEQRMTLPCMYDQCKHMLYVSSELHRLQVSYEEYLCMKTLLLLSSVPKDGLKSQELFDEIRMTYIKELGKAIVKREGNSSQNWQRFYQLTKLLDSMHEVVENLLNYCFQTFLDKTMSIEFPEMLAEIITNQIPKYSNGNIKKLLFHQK
Outline: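 Translocation of GR-ED fusion to nuclear EA restores b-gal, read by luminescence after 1 h room-temperature detection. Engineered CHO-K1 biosensor cells, 1,000/well, exposed 2 h at 37 C to titrations up to 46 uM final.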

[5] = target: Mitogen-activated protein kinase 10 (Mus musculus) (UniProt Q61831); assay: JNK3 AlphaScreen Assay (AID 530; active means well fitted curve in either direction with a large enough effect, not every such curve was filed as active;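 further: kinase came from lysate of stimulated human HepG2 cells; signal reports phosphorylation of biotinylated GST-cJun 1-79 at Ser73 with 10 µM ATP; on the % scale 0 is the no-effect control and ±100 the full control effect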)
Outline: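 Kinase buffer: 20 mM Tris-HCl pH 7.6, 10 mM MgCl2, 1 mM DTT, 0.1 mM Na3VO4, 0.01% Tween-20; ATP 10 uM. Substrate biotin-GST-cJun(1-79), enzyme from activated HepG2 lysates. Detection by Ser73 phospho-antibody AlphaScreen.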

[6] = target: 3',5'-cyclic-AMP phosphodiesterase 4B (Homo sapiens) (UniProt Q07343); assay: qHTS Assay for Inhibitors of PDE-IV (AID 607; active means well fitted activation curve with a large enough effect in the main read-out, with a control signal flat, not every such curve was filed as active; further: % of control where 0% means no effect)
Sequence of 3',5'-cyclic-AMP phosphodiesterase 4B (Homo sapiens) (Q07343 whole entry, looked up): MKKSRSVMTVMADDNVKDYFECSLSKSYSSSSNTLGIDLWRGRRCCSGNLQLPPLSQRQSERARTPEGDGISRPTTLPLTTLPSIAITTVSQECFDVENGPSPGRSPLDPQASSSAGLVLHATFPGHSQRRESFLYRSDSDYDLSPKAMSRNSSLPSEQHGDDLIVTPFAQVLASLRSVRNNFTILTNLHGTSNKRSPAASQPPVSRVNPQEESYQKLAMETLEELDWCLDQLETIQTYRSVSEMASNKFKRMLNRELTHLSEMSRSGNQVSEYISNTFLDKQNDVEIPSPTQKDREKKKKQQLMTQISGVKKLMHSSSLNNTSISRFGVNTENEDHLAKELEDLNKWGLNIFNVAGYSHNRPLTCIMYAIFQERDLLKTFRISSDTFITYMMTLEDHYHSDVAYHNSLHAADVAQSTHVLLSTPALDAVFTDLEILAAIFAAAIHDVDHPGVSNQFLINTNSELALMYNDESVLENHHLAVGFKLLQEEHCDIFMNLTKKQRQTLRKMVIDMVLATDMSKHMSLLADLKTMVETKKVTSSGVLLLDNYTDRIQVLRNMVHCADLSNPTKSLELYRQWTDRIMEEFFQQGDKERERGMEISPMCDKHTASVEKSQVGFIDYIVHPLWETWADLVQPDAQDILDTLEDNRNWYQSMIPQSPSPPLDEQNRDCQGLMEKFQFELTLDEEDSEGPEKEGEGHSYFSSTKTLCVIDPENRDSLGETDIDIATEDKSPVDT
Outline: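 Live HEK293 cells with a modified cyclic nucleotide-gated (CNG) channel report intracellular cAMP via membrane-potential dye fluorescence (ex 535/em 590 nm). Endogenous PDE-IV was targeted. Compounds were tested at up to 22.9 uM final; RO 20-1724 100 uM served as control.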

[7] = target: Guanine nucleotide-binding protein G(i) subunit alpha-1 (Homo sapiens) (UniProt P63096); assay: qHTS Assay for Inhibitors of RGS12 GoLoco Motif Activity (Green Fluorophore) (AID 879);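 further: 0% = labeled peptide with Gαi1 and full inhibition = labeled peptide alone without protein; negative values mean loss of peptide binding seen as reduced polarization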
Sequence of Guanine nucleotide-binding protein G(i) subunit alpha-1 (Homo sapiens) (P63096 whole entry, looked up): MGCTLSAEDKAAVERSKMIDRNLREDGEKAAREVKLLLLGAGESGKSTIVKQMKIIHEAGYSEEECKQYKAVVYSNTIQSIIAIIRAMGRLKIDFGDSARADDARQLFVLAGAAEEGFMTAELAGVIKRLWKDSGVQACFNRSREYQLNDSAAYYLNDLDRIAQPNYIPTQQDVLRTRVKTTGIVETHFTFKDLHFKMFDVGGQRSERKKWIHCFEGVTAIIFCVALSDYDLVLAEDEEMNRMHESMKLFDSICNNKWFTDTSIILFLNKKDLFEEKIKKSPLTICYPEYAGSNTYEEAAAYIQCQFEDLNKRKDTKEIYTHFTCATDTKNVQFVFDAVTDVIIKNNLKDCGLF
Outline: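 A drop in FITC polarization marked displacement of the FITC-tagged RGS12 GoLoco peptide (10 nM) from Gαi1 (50 nM). Compounds were incubated 10 min at room temperature in Tris pH 7.5 buffer containing 150 mM NaCl, 0.1 mM GDP and 0.05% NP40; unlabeled peptide titration served as control.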

[8] = target: Cytochrome P450 2D6 (Homo sapiens) (UniProt P10635); assay: qHTS Assay for Inhibitors and Substrates of Cytochrome P450 2D6 (AID 891);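 further: luciferin methyl ether substrate demethylated by CYP2D6 with NADPH regeneration; on the % scale 0 is the no-effect control and ±100 the full control effect; nearly all actives have a fitted effect of over 60% in size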
Sequence of Cytochrome P450 2D6 (Homo sapiens) (P10635 whole entry, looked up): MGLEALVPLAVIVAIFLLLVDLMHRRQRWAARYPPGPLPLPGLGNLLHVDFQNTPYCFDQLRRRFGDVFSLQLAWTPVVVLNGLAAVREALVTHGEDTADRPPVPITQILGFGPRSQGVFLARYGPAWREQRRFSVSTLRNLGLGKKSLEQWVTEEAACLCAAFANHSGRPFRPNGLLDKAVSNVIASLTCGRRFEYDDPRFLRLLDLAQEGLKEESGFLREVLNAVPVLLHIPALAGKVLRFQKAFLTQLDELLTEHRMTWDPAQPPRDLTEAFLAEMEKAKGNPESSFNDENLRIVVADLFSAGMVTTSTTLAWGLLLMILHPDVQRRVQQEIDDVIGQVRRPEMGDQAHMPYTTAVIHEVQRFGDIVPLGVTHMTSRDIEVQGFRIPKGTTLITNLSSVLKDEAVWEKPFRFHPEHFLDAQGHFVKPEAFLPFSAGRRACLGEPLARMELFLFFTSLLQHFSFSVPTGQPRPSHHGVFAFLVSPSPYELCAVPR
Outline: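 Luminescent read-out of luciferin formed by 5 nM human CYP2D6 demethylating 30 uM Luciferin-ME EGE (Km level) over 60 min at room temperature after NADPH regeneration addition. Data normalized to full inhibition by 1.43 uM quinidine.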

[9] = qHTS Assay for Identification of Small Molecule Agonists for Thrombopoietin (TPO) Signaling Pathway (AID 917); further: on the % scale 0 is the no-effect control and ±100 the full control effect
Outline: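 Quantitative HTS for pathway activators: compounds were pin-transferred onto IL-3-starved Ba/F3 cells expressing human TPO receptor, TPO was added at its EC50 (26 pM final), and after 24 hrs at 37 C reporter luciferase was measured.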

[10] = target: Muscarinic acetylcholine receptor M1 (Rattus norvegicus) (UniProt P08482); assay: qHTS Assay for Antagonists of Acetylcholine Muscarinic M1 Receptor: Kinetic Measurement of Intracellular Calcium Response (AID 943);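 further: Fluo-4 calcium signal as peak divided by basal fluorescence over 4 min; nearly all actives have a fitted effect of over 75% in size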
Sequence of Muscarinic acetylcholine receptor M1 (Rattus norvegicus) (P08482 whole entry, looked up): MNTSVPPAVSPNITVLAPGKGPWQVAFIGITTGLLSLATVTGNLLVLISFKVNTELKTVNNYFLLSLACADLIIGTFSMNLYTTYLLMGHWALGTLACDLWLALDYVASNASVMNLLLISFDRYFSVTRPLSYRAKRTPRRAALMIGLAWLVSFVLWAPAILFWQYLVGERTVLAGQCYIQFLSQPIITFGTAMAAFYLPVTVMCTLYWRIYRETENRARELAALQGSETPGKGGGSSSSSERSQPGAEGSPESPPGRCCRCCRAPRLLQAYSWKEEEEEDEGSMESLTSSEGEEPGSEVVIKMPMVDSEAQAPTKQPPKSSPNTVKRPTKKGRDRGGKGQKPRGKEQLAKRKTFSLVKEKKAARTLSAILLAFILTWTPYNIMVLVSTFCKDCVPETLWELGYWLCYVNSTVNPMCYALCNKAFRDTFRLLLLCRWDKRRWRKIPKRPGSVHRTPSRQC
Outline: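 Quantitative HTS in CHO-M1 (rat receptor) cells: 10 min compound exposure ahead of 100 nM carbachol, Fluo-4 fluorescence followed 4 min, value expressed as peak-to-basal ratio.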

[11] = target: Muscarinic acetylcholine receptor M1 (Rattus norvegicus) (UniProt P08482); assay: qHTS Assay for Antagonists of Acetylcholine Muscarinic M1 Receptor: Measurement of IP-One Response (AID 944); further: nearly all actives have a fitted effect of over 75% in size
Outline: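 Antagonism was measured as loss of carbachol-driven (EC80) IP1 accumulation in CHO cells carrying rat M1, using a homogeneous IP-One TR-FRET kit read at 620 and 665 nm.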

[12] = target: Pyruvate kinase (Leishmania mexicana) (UniProt Q27686); assay: qHTS Validation Assay for Inhibitors of Leishmania Mexicana Pyruvate Kinase (AID 945);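 further: 0% = DMSO only neutral control wells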
Sequence of Pyruvate kinase (Leishmania mexicana) (Q27686 2-499 E452W): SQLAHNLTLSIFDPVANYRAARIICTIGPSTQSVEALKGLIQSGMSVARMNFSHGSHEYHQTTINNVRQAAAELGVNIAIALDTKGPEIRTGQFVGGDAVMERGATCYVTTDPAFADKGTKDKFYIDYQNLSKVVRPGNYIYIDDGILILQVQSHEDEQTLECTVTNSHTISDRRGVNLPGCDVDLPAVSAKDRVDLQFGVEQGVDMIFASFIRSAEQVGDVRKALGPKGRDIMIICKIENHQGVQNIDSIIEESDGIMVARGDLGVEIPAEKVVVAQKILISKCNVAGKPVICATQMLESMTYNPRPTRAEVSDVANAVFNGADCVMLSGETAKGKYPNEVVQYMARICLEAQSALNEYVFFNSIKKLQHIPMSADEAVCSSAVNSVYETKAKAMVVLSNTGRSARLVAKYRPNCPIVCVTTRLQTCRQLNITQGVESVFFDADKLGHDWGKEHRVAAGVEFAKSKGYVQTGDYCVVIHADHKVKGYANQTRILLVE
Outline: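 The enzyme is a highly purified E451W mutant of LmPYK used at 0.2 nM. It converts 0.5 mM PEP and 0.1 mM ADP over 1 h at room temperature; product ATP is quantified by luciferase luminescence relative to DMSO controls.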

[13] = target: Pyruvate kinase PKM (Homo sapiens) (UniProt P14618); assay: qHTS Assay for Activators of Human Muscle Pyruvate Kinase (AID 954; active means well fitted curve in the direction sought with a large enough effect, not every such curve was filed as active;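 further: 0% = uninhibited enzyme and -100% = no enzyme or full thiadiazolimine inhibition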)
Sequence of Pyruvate kinase PKM (Homo sapiens) (P14618 whole entry, looked up): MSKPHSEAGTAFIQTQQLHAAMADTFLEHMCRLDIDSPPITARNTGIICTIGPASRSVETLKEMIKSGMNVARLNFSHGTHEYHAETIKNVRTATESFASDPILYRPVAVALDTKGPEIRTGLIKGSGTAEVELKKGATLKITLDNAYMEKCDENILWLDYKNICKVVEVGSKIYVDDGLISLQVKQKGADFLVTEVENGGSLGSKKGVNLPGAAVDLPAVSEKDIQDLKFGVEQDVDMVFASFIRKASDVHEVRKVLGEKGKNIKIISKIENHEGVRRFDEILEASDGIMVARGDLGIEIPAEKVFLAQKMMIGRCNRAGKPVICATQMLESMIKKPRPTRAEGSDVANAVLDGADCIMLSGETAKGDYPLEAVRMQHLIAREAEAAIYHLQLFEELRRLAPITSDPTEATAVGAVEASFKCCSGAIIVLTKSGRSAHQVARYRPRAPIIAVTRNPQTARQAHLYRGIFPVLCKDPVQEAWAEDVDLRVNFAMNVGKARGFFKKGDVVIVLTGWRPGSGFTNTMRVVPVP
Outline: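 Screening used highly purified human pyruvate kinase M2 under submaximal activity, with PEP at its Km and ADP below Km. After an hour at room temperature, ATP was read by luciferase luminescence.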

[14] = target: Alpha-galactosidase A (Homo sapiens) (UniProt P06280); assay: Counterscreen for Glucocerebrosidase Inhibitors: qHTS Assay for Human alpha-Galactosidase at pH 4.5 (AID 992); further: 0% is about no effect
Sequence of Alpha-galactosidase A (Homo sapiens) (P06280 whole entry, looked up): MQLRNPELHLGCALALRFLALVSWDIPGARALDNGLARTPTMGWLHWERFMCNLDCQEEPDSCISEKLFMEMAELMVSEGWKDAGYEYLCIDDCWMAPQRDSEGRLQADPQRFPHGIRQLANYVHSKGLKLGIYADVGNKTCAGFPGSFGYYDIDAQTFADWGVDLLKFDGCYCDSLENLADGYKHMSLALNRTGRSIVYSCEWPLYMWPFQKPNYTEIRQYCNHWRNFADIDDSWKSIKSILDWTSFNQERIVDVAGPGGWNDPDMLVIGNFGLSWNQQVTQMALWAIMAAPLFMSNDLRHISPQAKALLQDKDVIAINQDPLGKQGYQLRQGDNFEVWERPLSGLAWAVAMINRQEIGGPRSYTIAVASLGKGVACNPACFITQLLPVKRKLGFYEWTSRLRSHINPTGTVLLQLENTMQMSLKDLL
Outline: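 Each compound is preincubated briefly with 2 nM enzyme before substrate addition (80 uM); plates then sit 20 min at ambient temperature, are quenched with 1M NaOH/1M glycine, and read fluorometrically.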

[15] = target: alpha-glucosidase (Oryza sativa, rice) (UniProt Q653V4); assay: Counterscreen for Glucocerebrosidase Inhibitors: qHTS Assay for Rice alpha-Glucosidase at pH 5.0 (AID 997);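 further: 0% = full activity with enzyme and -100% = basal without enzyme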
Outline: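 Endpoint fluorogenic assay at pH 5.0: compounds (0.7 nM to 77 uM) titrated against 4 nM rice enzyme and 400 uM 4-MU-alpha-glucoside for 20 min at room temperature; NaOH/glycine stop, read ex 365/em 440 nm, Hill-fitted AC50.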

[16] = target: Glucocorticoid receptor (Homo sapiens) (UniProt P04150); assay: GR-GFP Redistribution (AID 450;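 active means compounds whose dose series gives a full or clear partial fitted curve of increased nuclear translocation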; further: potency means the concentration at half of the fitted maximal effect); conditions: U2OS GR-GFP nuclear translocation, laser cytometry, 2 h

CCCC[S@@](=N)(=O)CC[C@@H](N)C(=O)O
inactive: activity change, negative = inhibition [1] 3.63% [at 38 µM] and -2.23% [at 38 µM] | Potency [2] | activity change, negative = inhibition [3] -1.5% [at 38 µM] and 5.43% [at 38 µM] | Potency [4] > 46 µM | Potency [5] | Potency [6] | outcome [7] | Potency [8] | outcome [9] | Potency [10] | Potency [11] | outcome [12] | outcome [13] | outcome [14] | Potency [15]

CN1[C@@H]2CC[C@H]1CC(NC(=O)c1nn(C)c3ccccc13)C2 (some centres undefined)
inactive: activity change, negative = inhibition [1] -1.02% [at 38 µM] | Potency [2] | activity change, negative = inhibition [3] -9.68% [at 38 µM] | Potency [16] > 46 µM | Potency [4] > 46 µM | Potency [5] | Potency [6] | outcome [9] | Potency [10] | Potency [11] | outcome [12] | outcome [13] | outcome [14] | Potency [15]
